Experimental data: PubChem BioAssay AID1159580 (chemical genetic matrix, 2015)
Where “and” joins values, the source holds several entries; their conditions need not be identical. Equal entries are not always repeated. About 2,000 (36%) of roughly 5,500 compounds were called active. Another 18% or so got no clear call; they are omitted. This is one part of the list. A number with no mark means an inactive call. Cut-off read from the data, not from the text of the source: active = normalized growth mostly below about 0.91 (no sharp cut-off); inconclusive = no clear call, values can overlap the other calls; inactive = mostly above about 0.92.

Assay: chemical genetic growth profiling, strain panel (AID 1159580);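 note: tested at 20 µM; growth read once vehicle control cultures reached saturation at 30 °C; 1 = growth at the plate median or of vehicle wells; lower values mean less growth of the strain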
Conditions: S. cerevisiae deletion strains, growth OD

Compound: CC1(C)C2CC[C@]3(C)C(C(=O)C=C4[C@H]5C[C@@](C)(C(=O)O)CC[C@]5(C)CC[C@]43C)[C@@]2(C)CC[C@@H]1O (stereo partly specified)
- normalized growth (locus YAL013W, strain DEP1, hits give low values): 1.04
- normalized growth (locus YAL021C, strain ccr4, hits give low values): 1.02
- normalized growth (locus YAL026C, strain drs2, hits give low values): 0.881 (active)
- normalized growth (locus YAL030W, strain snc1, hits give low values): 1
- normalized growth (locus YBL061C, strain skt5, hits give low values): 0.972
- normalized growth (locus YBR009C, strain hhf1, hits give low values): 0.861 (active)
- normalized growth (locus YBR021W, strain FUR4, hits give low values): 1
- normalized growth (locus YBR023C, strain chs3, hits give low values): 0.941
- normalized growth (locus YBR171W, strain sec66, hits give low values): 1.02
- normalized growth (locus YBR229C, strain ROT2, hits give low values): 1.04
- normalized growth (locus YBR231C, strain swc5, hits give low values): 0.98
- normalized growth (locus YBR279W, strain paf1, hits give low values): 0.948
- normalized growth (locus YCL011C, strain gbp2, hits give low values): 0.923
- normalized growth (locus YCL016C, strain dcc1, hits give low values): 0.944
- normalized growth (locus YCL029C, strain bik1, hits give low values): 0.962
- normalized growth (locus YCL061C, strain MRC1, hits give low values): 0.96
- normalized growth (locus YCL069W, strain vba3, hits give low values): 0.955
- normalized growth (locus YCR088W, strain abp1, hits give low values): 1.01
- normalized growth (locus YDL005C, strain med2, hits give low values): 1
- normalized growth (locus YDL035C, strain GPR1, hits give low values): 0.969
- normalized growth (locus YDL040C, strain nat1, hits give low values): 0.995
- normalized growth (locus YDL074C, strain BRE1, hits give low values): 1.02
- normalized growth (locus YDL101C, strain DUN1, hits give low values): 1.02
- normalized growth (locus YDL134C, strain PPH21, hits give low values): 1.03
- normalized growth (locus YDL185W, strain tfp1, hits give low values): 1.01
- normalized growth (locus YDL192W, strain arf1, hits give low values): 1.01
- normalized growth (locus YDR001C, strain nth1, hits give low values): 1.02
- normalized growth (locus YDR069C, strain doa4, hits give low values): 0.985
- normalized growth (locus YDR101C, strain arx1, hits give low values): 0.988
- normalized growth (locus YDR137W, strain rgp1, hits give low values): 0.743 (active)
- normalized growth (locus YDR150W, strain NUM1, hits give low values): 1.06
- normalized growth (locus YDR159W, strain sac3, hits give low values): 0.977
- normalized growth (locus YDR162C, strain NBP2, hits give low values): 1.02
- normalized growth (locus YDR195W, strain ref2): 1.1
- normalized growth (locus YDR297W, strain sur2, hits give low values): 0.963
- normalized growth (locus YDR318W, strain mcm21, hits give low values): 0.994
- normalized growth (locus YDR334W, strain swr1, hits give low values): 1.04
- normalized growth (locus YDR335W, strain msn5, hits give low values): 0.941
- normalized growth (locus YDR388W, hits give low values): 1.01
- normalized growth (locus YDR392W, strain spt3, hits give low values): 0.493 (active)
- normalized growth (locus YDR502C, strain sam2, hits give low values): 1
- normalized growth (locus YEL003W, strain gim4, hits give low values): 0.97
- normalized growth (locus YEL037C, strain rad23, hits give low values): 1.01
- normalized growth (locus YEL061C, strain CIN8 (second series), hits give low values): 0.983
- normalized growth (locus YEL061C, strain CIN8, hits give low values): 1.04
- normalized growth (locus YER015W, strain faa2, hits give low values): 0.933
- normalized growth (locus YER016W, strain bim1, hits give low values): 1.02
- normalized growth (locus YER110C, hits give low values): 1.01
- normalized growth (locus YER111C, strain swi4, hits give low values): 1.01
- normalized growth (locus YER155C, strain BEM2 (second series), hits give low values): 0.874
- normalized growth (locus YER155C, strain BEM2, hits give low values): 1.05
- normalized growth (locus YER167W, strain BCK2, hits give low values): 1.04
- normalized growth (locus YFR010W, strain ubp6, hits give low values): 0.99
- normalized growth (locus YGL078C, strain dbp3, hits give low values): 0.94
- normalized growth (locus YGL086W, strain mad1, hits give low values): 1.01
- normalized growth (locus YGL167C, strain pmr1, hits give low values): 1.02
- normalized growth (locus YGL173C, strain kem1, hits give low values): 0.999
- normalized growth (locus YGL227W, strain vid30, hits give low values): 1.02
- normalized growth (locus YGL240W, strain doc1, hits give low values): 0.879 (active)
- normalized growth (locus YGL248W, strain PDE1, hits give low values): 1.03
- normalized growth (locus YGL253W, strain hxk2, hits give low values): 0.754 (active)
- normalized growth (locus YGR078C, strain PAC10, hits give low values): 1.01
- normalized growth (locus YGR135W, strain pre9, hits give low values): 0.985
- normalized growth (locus YGR229C, strain SMI1, hits give low values): 0.984
- normalized growth (locus YGR252W, strain gcn5, hits give low values): 0.935
- normalized growth (locus YHR013C, strain ard1, hits give low values): 0.965
- normalized growth (locus YHR027C, strain rpn1, hits give low values): 0.997
- normalized growth (locus YHR030C, strain SLT2, hits give low values): 1.05 and 1.01
- normalized growth (locus YHR079C, strain IRE1 (second series), hits give low values): 1
- normalized growth (locus YHR079C, strain IRE1, hits give low values): 1.02
- normalized growth (locus YHR094C, strain hxt1, hits give low values): 1.02
- normalized growth (locus YHR129C, strain ARP1, hits give low values): 1.06
- normalized growth (locus YHR142W, strain chs7, hits give low values): 0.78 (active)
- normalized growth (locus YHR200W, strain rpn10, hits give low values): 0.999
- normalized growth (locus YIL066C, strain RNR3, hits give low values): 1.03
- normalized growth (locus YIL073C, strain SPO22, hits give low values): 0.994
- normalized growth (locus YIL125W, strain kgd1, hits give low values): 1.03
- normalized growth (locus YIR030C, strain dcg1, hits give low values): 1.01
- normalized growth (locus YJL092W, strain hpr5, hits give low values): 1.01
- normalized growth (locus YJL095W, strain BCK1 (second series), hits give low values): 0.83 (active)
- normalized growth (locus YJL095W, strain BCK1, hits give low values): 1.04 and 1.01
- normalized growth (locus YJL115W, strain asf1, hits give low values): 1.04
- normalized growth (locus YJL129C, strain trk1, hits give low values): 0.921
- normalized growth (locus YJL134W, strain LCB3, hits give low values): 1.03
- normalized growth (locus YJL154C, strain vps35, hits give low values): 1.02
- normalized growth (locus YJL164C, strain tpk1, hits give low values): 0.865 (active)
- normalized growth (locus YJL166W, strain qcr8, hits give low values): 0.845 (active)
- normalized growth (locus YJL168C, strain set2, hits give low values): 1.02
- normalized growth (locus YJL187C, strain SWE1 (second series), hits give low values): 1
- normalized growth (locus YJR043C, strain POL32, hits give low values): 0.969
- normalized growth (locus YJR066W, strain TOR1, hits give low values): 0.96
